Consider four molecules from PubChem BioAssay.

Experiment [1] in a line: compounds altering viability of human ES cells (AID 493140; call rule not given here;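 also: cells exposed to compounds for four days before counting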). As to conditions: human embryonic stem cell survival screen; stronger effect = higher value.
A short description of experiment [2]: P. berghei load reduction in hepatocytes – cell-based, HepG2, luciferase luminescence, HepG2 viability, primary screen (AID 624349; in the data active = parasite load remaining mostly below about 12%, no sharp cut-off; inactive = mostly above about 10%;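 also: 100% = mean of DMSO negative control wells on the same plate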). As to conditions: P. berghei liver stage in HepG2, luciferase luminescence, concentration not given here; parasite load remaining: stronger effect = lower value; viability: measured here: HepG2 viability without parasites.
Experiment [3] is described as follows: Wnt pathway potentiators raising nuclear beta-catenin – imaging, WNT3A-conditioned medium, mouse C2C12, NPC library, primary screen (AID 1117326; in the data active = nuclear beta-catenin stimulation mostly above about 4.2%, no sharp cut-off; inactive = mostly below about 10%). As to conditions: stronger effect = higher value.
The nature of experiment [4]: stimulators of insulin release from INS-1E, primary screen, cell-based, 5 mM glucose, NPC library (AID 1117329;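 active = compound raises insulin release from rat beta cells at 5 mM glucose, no numeric limit stated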). As to conditions: rat INS-1E insulin secretion, at 10 µM, stronger effect = higher value.
Experiment [5] in a line: growth inhibition of GSK3B-pretreated HCT116 cells – cell-based, CellTiter-Glo, 0.2 to 20 µM (AID 1117336;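 active = compounds lowering colon cancer cell viability after pretreatment blocking the GSK3B kinase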). As to conditions: HCT116 viability after GSK3B inhibitor, at 20 µM, stronger effect = higher value.
A short description of experiment [6]: inhibition of endothelial tube formation, primary screen, imaging, VEGF stimulated, CD31 staining, tube area, NPC library (AID 1117340;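 active = compound that reduces growth-factor-driven endothelial tube area in a mixed cell culture, no cutoff stated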). The note with it: VEGF-stimulated ADSC/ECFC co-culture, at 10 µM, stronger effect = higher value.
The nature of experiment [7]: GLP1 release stimulators, primary, NCI-H716, NPC library (AID 1117341;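 active = compound raises GLP1 secretion from the human gut endocrine cells, with no numeric limit stated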). As to conditions: NCI-H716 cells, at 10 µM, stronger effect = higher value.
Experiment [8] is described as follows: HCT116 colon cancer cell growth inhibition, primary screen, CellTiter-Glo luminescence, NPC library (AID 1117342;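 active = compounds that lower survival of HCT116 colon cancer cells in the luminescence readout, no numeric limit stated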). The note with it: at 20 µM (top of the series). (In general: In ATP-based viability assays light output follows the ATP content of the culture.)
Experiment [9] in a line: reduced SW480 viability measured with CellTiter-Glo, NPC library, primary (AID 1117343;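 active = compounds that lower viability of the colon cancer cells in the luminescence readout, with no numeric limit stated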). The note with it: CellTiter-Glo luminescence; at 20 µM (top of the series) unless noted.
Experiment [10] in a line: NPC library primary testing for decreased DLD-1 cell viability via CellTiter-Glo (AID 1117346;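 active = compounds that lower survival of DLD-1 colon cancer cells in the luminescence readout, no cutoff given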). The note with it: DLD-1 viability, CellTiter-Glo luminescence; at 20 µM (top of the series).
The nature of experiment [11]: EMT-state selective cytotoxicity in co-culture – imaging, PC-3E GFP, TEM4-18 mCherry, primary screen (AID 1345086;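 active = compounds killing one labelled cell type while sparing the other, by normalised counts and ratio limits, not self-fluorescent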;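 as to all read-outs here: cells exposed to compound for 72 h before imaging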;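 as to red/green cell ratio (normalised): normalised mesenchymal count divided by normalised epithelial count so high means epithelial killing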). The note with it: PC-3E GFP / TEM4-18 mCherry co-culture, imaging cell counts, at 1 µM; for red/green cell ratio (normalised): actives lie on both sides, counts scaled to control wells, 1 = unselective.
Experiment [12] can be described thus: viability loss with induced miR-34 in A549 – imaging, A549 dox-inducible miR-34, nuclei and caspase counts, primary screen (AID 1347080). As to conditions: A549 miR-34 inducible, Hoechst nuclei count, 48 h.
Experiment [13] can be described thus: MELAS cybrid and Rieske KO viability enhancers – cell-based, MELAS cybrids, Rieske KO mouse fibroblasts, CellTiter-Glo, primary screen (AID 1508586;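 active = mean z-score across replicates of 1.96 or higher in either the MELAS or the Rieske mutant cell line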;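 also: z relative to plate mean and SD of compound and empty wells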). As to conditions: low glucose.
Experiment [14] has as its target NAD(+) hydrolase SARM1 (Homo sapiens) (UniProt Q6SZW1). The experiment in a line: blocking NAD cleavage by SARM1 SAM-TIR – cell lysate, NAD-Glo luminescence (AID 1508614;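 active = compound whose remaining NAD level is above about 45 nM, limit read from the data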;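 also: higher remaining NAD means stronger inhibition of SARM1 NADase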). The note with it: SAM-TIR HEK293T lysate NADase, at 1 µM, stronger effect = higher value.
The mark [15] stands for this setting: measured here: epithelial PC-3E GFP cell survival.
The mark [16] stands for this setting: measured here: mesenchymal TEM4-18 mCherry cell survival.
Setting [17] is: stronger effect = lower value, cell number ratio, induced over uninduced.
[18] abbreviates: measured here: relative caspase fold change +Dox/-Dox.
Where [19] appears, read: measured here: total cells with miR-34 induction, stronger effect = lower value.
The mark [20] stands for this setting: measured here: total cells without miR-34 induction.
[21] abbreviates: MELAS cybrid survival, CellTiter-Glo 48 h, stronger effect = higher value.
The mark [22] stands for this setting: Rieske KO mouse fibroblast survival, CellTiter-Glo 72 h.

Several values for one entry are separate records, joined by “and”; a condition that tells them apart may be missing. Equal values may be shown once. Activity calls are given as the source filed them.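 The calls were made as follows, unless noted: active = compounds whose cell count with miR-34 switched on is under 0.7 times the count with it off; inactive = the rest.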

Sequence of NAD(+) hydrolase SARM1 (Homo sapiens) (Q6SZW1 whole entry, looked up): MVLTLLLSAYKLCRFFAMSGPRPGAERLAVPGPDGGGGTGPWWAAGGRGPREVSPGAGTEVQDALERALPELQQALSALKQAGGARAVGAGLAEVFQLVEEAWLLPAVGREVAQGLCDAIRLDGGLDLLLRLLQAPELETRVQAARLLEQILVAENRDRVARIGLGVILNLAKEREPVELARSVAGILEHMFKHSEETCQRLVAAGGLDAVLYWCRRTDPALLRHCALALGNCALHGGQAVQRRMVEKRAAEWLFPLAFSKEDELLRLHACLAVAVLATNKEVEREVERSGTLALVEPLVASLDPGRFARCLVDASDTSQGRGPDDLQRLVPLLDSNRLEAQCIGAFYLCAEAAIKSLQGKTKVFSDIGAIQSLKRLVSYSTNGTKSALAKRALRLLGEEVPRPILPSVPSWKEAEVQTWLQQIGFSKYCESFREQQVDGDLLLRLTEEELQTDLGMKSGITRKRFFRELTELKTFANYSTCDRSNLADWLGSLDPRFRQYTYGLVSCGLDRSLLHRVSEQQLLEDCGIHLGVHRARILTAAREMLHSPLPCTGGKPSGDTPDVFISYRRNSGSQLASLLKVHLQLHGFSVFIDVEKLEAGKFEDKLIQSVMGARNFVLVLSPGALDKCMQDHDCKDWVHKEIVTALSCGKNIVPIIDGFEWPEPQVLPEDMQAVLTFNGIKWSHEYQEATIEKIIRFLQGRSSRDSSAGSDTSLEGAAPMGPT

Regarding `O=C(N/N=C/c1ccc([N+](=O)[O-])o1)c1ccc(O)cc1`, the survival in experiment [1] is 8.5 (inactive). Besides, the parasite load remaining in experiment [2] is -8.11% (inactive) and 25.6% (inactive). For the same molecule, the viability – broadly, a read-out of living cells in per cent, often relative to untreated cells – in [2] was 21.5% and 60.5%. Further, the nuclear beta-catenin stimulation in experiment [3] (at 10 µM) was 18.2% (inactive); in experiment [3] (stimulation, at 2 µM), 2%. For the same molecule, the insulin secretion stimulation in experiment [4] was -3% (inactive). Moreover, in experiment [5], the viability decrease was 99.5% (active). Moreover, the tube area decrease in experiment [6] is 26.5% (inactive). The GLP1 secretion stimulation in experiment [7] was 5.1% (inactive). For the same molecule, the inhibition of viability in experiment [8] is 102% (active). Besides, the viability decrease (inhibition) in [9] is 67.8% (active); in [10], 81.1% (active). In addition, the red/green cell ratio (normalised) in [11] was 0.78 (inactive). Further, the normalised cell number is 1.11 in experiment [11] (setting [15]) and 0.87 in [11] (setting [16]). In addition, the fold change in experiment [12] (setting [17]) is 0.844 (inactive); in [12] (setting [18]), 1.92. Besides, the cell count in experiment [12] (setting [19]) came out at 3090; in experiment [12] (setting [20]), 3660. Further, the z-score in [13] (setting [21]) is -3.44 (inactive); in experiment [13] (setting [22]), -1.34. Further, the remaining NAD in experiment [14] is 10 nM (inactive).

Consider `CN(C(=O)CN(CCO)CC(=O)N(C)C(C)(C)Cc1ccccc1)C(C)(C)Cc1ccccc1`, for which, in experiment [1], the survival is 8.83 (inactive). The nuclear beta-catenin stimulation is 9.4% (inactive) in experiment [3] (at 10 µM) and 3.2% in experiment [3] (stimulation, at 2 µM). Further, the insulin secretion stimulation in experiment [4] was 1.4% (inactive). For the same molecule, the viability decrease in experiment [5] was -33.9% (inactive). For the same molecule, the tube area decrease in [6] is 2.2% (inactive). The GLP1 secretion stimulation in experiment [7] is 107% (active). Also, in experiment [8], the inhibition of viability was 59.3% (active). The viability decrease (inhibition) was 124% (active) in [9] and 104% (active) in experiment [10]. For the same molecule, in experiment [11], the red/green cell ratio (normalised) is 1.14 (inactive). Moreover, the normalised cell number was determined as 1.13 in experiment [11] (setting [15]) and 1.29 in [11] (setting [16]). In addition, the fold change in [12] (setting [17]) is 0.876 (inactive) and 0.908 (inactive); in experiment [12] (setting [18]), 1.3 and 4.08. Besides, the cell count is 7940 and 11300 in experiment [12] (setting [19]); 9070 and 12400 in experiment [12] (setting [20]). Moreover, the z-score in [13] (setting [21]) was 0.165 (inactive); in [13] (setting [22]), -0.15. Moreover, in experiment [14], the remaining NAD is 10 nM (inactive).

For the molecule `CN(C(=O)C(Cl)Cl)c1ccc(OC(=O)c2ccco2)cc1`, in experiment [1], the survival is 6 (inactive). For the same molecule, the parasite load remaining in [2] was 89.8% (inactive) and 59.5% (inactive). Further, the viability in experiment [2] is 98.9% and 106%. The nuclear beta-catenin stimulation was 16.4% (inactive) in experiment [3] (at 10 µM) and 2.6% in experiment [3] (stimulation, at 2 µM). For the same molecule, the insulin secretion stimulation in experiment [4] is 0.3% (inactive). In [5], the viability decrease is -11.8% (inactive). For the same molecule, the tube area decrease in experiment [6] is 13.6% (inactive). In addition, the GLP1 secretion stimulation in experiment [7] was 0.9% (inactive). For the same molecule, in experiment [8], the inhibition of viability was -9.5% (inactive). The viability decrease (inhibition) in experiment [9] is 4.3% (inactive); in experiment [10] it was -2.6% (inactive). For the same molecule, the red/green cell ratio (normalised) in [11] is 1.01 (inactive). In addition, the results for the normalised cell number in experiment [11] (setting [15]) and in experiment [11] (setting [16]) were 0.98 and 0.99, respectively. Also, the fold change in experiment [12] (setting [17]) was 0.855 (inactive) and 0.819 (inactive); in [12] (setting [18]) it was 1.35 and 4.27. For the same molecule, the cell count is 9270 and 10300 in experiment [12] (setting [19]); 10800 and 12500 in experiment [12] (setting [20]). Moreover, the results for the z-score in experiment [13] (setting [21]) and in [13] (setting [22]) were 0.57 (inactive) and -0.472, respectively. The remaining NAD in [14] is 10 nM (inactive).

In the case of `CC1CC(OC(=O)c2ccccc2O)CC(C)(C)C1` (stereo unspecified), in [1], the survival is 6 (inactive). The parasite load remaining in experiment [2] is 86.4% (inactive) and 63% (inactive). In addition, the viability in experiment [2] is 75.8% and 101%. The nuclear beta-catenin stimulation in experiment [3] (at 10 µM) is 1.8% (inactive); in [3] (stimulation, at 2 µM), -0.1%. Further, the insulin secretion stimulation in experiment [4] was 0% (inactive). For the same molecule, in [5], the viability decrease was -63.6% (inactive). Also, in [6], the tube area decrease is 4.9% (inactive). Besides, in [7], the GLP1 secretion stimulation is -7.6% (inactive). For the same molecule, the inhibition of viability in experiment [8] was 9.33% (inactive). The viability decrease (inhibition) is 6% (inactive) in experiment [9] and -0.4% (inactive) in experiment [10]. The red/green cell ratio (normalised) in experiment [11] is 1.12 (inactive). Moreover, the normalised cell number in [11] (setting [15]) is 1.37; in experiment [11] (setting [16]), 1.53. The fold change is 0.96 (inactive) and 0.853 (inactive) in [12] (setting [17]); 0.489 and 3.24 in [12] (setting [18]). The cell count was 9060 and 10300 in [12] (setting [19]); 9440 and 12000 in experiment [12] (setting [20]). Also, the z-score in experiment [13] (setting [21]) is -0.66 (inactive); in experiment [13] (setting [22]) it was -0.623. In addition, the remaining NAD in [14] is 10 nM (inactive).
